Hits are enriched below; roughly 4.3% of the tested compounds scored in any of these assays.
HSF-1 act: increases HSF-1 driven luciferase reporter signal; 300,000 tested, 1.7% active; NIH3T3-HGL HSF-1 luciferase reporter, MG132, 8 h; 100% = twice DMSO control signal; activation, % at 9 µM; AID 504408;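 active = mean replicate activation of at least 50% with a set share of replicates each reaching 50%; inconclusive = only one of those two conditions met; inactive = mean below 50% and too few replicates reaching it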;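 note: 0% = median of the neutral control wells and 100% = twice that signal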
esBAF inh: SWI/SNF esBAF complex inhibition. mouse ES cells, Bmi1-luciferase knock-in reporter, 24 h; 100% = twice the neutral-well signal. reporter increase, % at 12.5 µM. 350,000 tested, 2% active. AID 602393; in the data active = activation above about 40%; inconclusive = no clear call, values can overlap the other calls;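 note: 0% = median of the plate's neutral control wells and 100% = double that signal; a rise in the Bmi1 reporter signal indicates esBAF inhibition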
MITF TRPM1 HTS: MITF TRPM1 promoter activation in melanoma cells; SK-MEL-5 TRPM1-promoter luciferase, 24 h; % of positive control, neutral wells = 0; activation, % at 12.5 µM; 300,000 tested, 0.75% active; AID 588334;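 active = mean activation of at least 80% with every replicate also reaching 80%; inconclusive = mean reaches 80% but some replicate falls short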;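 note: 0% = neutral control wells and 100% = parthenolide positive control wells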
HSF1 inh: HSF1 inhibition. NIH3T3-HGL HSE-luciferase, MG132-induced, luminescence 8 h; active compounds read low. activity change, negative = inhibition, % at 7.5 µM (by protocol). 300,000 tested, 0.77% active. AID 2098;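 active = more than half of replicate wells show activity change below -50%, luminescence cut by over half; inconclusive = some wells, but at most half, below -50%; inactive = no replicate well below -50%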;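 note: luciferase reports HSF-1 transcriptional activity via heat shock element; 0% = median of DMSO wells and -100% = zero luminescence signal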
Wnt act: activators of Wnt/beta-catenin signaling; 300,000 tested, 1.2% active; Wnt/beta-catenin reporter cell assay, activator, plate reader; AID 743398; activation, % at 9.35 µM; in the data active = activation above about 30%, passing the limit was not always enough; inconclusive = no clear call, values can overlap the other calls;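 note: 0% = neutral control wells and 100% = positive control wells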
SMARCA2 act: SMARCA2 function activation, primary screen. 370,000 tested, 1% active. activation, % at 9.1 µM. MG213 cells, MMTV-luciferase reporter, dexamethasone, overnight; in the data active = activation above about 7.8%;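 note: 0% = vehicle wells and 100% = reference activator wells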
SMARCA2 act conf: confirmation of SMARCA2 (BRM) function activators; shares compounds with SMARCA2 act; MG213 cells, MMTV-luciferase with dexamethasone, luminescence, overnight; MG213 cells expressing E1A, Rb sequestered; DMSO wells 0%, reference activator 100%; activation, % at 9.1 µM; 3,500 tested, 30% active; AID 652260;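 active = activation above its plate's cutoff, the mean activation of tested wells plus 3 SD, cut at about 7.9% in these data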
VP16 Luc act: GAL4-VP16 reporter activation counter-screen | activation, % at 9.1 µM | HEK293 GAL4-VP16 pG5luc reporter, luciferase luminescence; scaled: DMSO wells 0%, SAHA wells 100% | AID 686939 | shares compounds with SMARCA2 act | 3,500 tested, 41% active;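 active = activation above the solvent-only control well mean plus 3 SD, averaged across control plates, cut at about 5.2% in these data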
Starred values were filed as active, the others as inactive; u = inconclusive; x = no result shown.

SMILES | HSF-1 act | esBAF inh | MITF TRPM1 HTS | HSF1 inh | Wnt act | SMARCA2 act | SMARCA2 act conf | VP16 Luc act
CCC(=O)N(C)C[C@H]1Oc2ncc(-c3ccccc3OC)cc2C(=O)N([C@@H](C)CO)C[C@@H]1C | x | -3 | x | x | x | x | x | x
O=C(O)c1ccc(C[n+]2c(-c3ccccc3)csc2Nc2ccccc2)cc1 | 17 | -28 | 1 | 19 | 2 | 10* | -2 | 1
COc1ccc(OCCCCc2c(C)n[nH]c2C)cc1 | -22 | 3 | 9 | -7 | -1 | -3 | x | x
O=[N+]([O-])c1ccccc1Nc1nc(-c2cccnc2)cs1 | 18 | 34 | 17 | 11 | 27 | 9.2* | 9.6* | 7.7*
CCC(C)(C)C1CCC2(CC1)NC(=O)N(CC(=O)NCCc1c[nH]c3ccccc13)C2=O (stereo unspecified) | x | -4 | -8 | x | -3 | 8.1* | 3 | 2
Clc1ccc(-c2nnc(-c3ccccc3Cl)o2)cc1 | 35 | -10 | 38 | 9 | x | 6 | x | x
COc1ccc(C(=O)NCCCN2CCCC2=O)cc1 | 0 | 11 | 7 | -3 | x | 8.0* | -1 | 0
COc1ccc(NC(=O)Nc2ccc3c(c2)CC(=O)N([C@@H](C)CO)C[C@H](C)[C@H](CN(C)C)O3)cc1 | x | -4 | x | x | x | x | x | x
Cc1ccccc1SCC(=O)OCC(=O)Nc1sccc1C(N)=O | 2 | x | 5 | -1 | 0 | -3 | x | x
CCCc1cc(C(=O)Nc2ccc(C#N)cc2)no1 | 13 | 4 | 11 | 5 | 13 | -2 | x | x
C[C@H]1CN(c2ccc(N3CCNC[C@@H]3C)cc2C#N)CCN1Cc1ccccc1 | x | x | x | x | -3 | 11* | -2 | 0
CN(C)CCCNC(=O)c1ccccn1 | -6 | -1 | 1 | 3 | -2 | 8.4* | -4 | 0
Cc1cc(C)nc(Nc2ccccc2Cl)n1 | 18 | -3 | 9 | -3 | 2 | 12* | 2 | 1
O=C(C[C@H]1CC[C@@H]2[C@H](COC[C@H](O)CN2S(=O)(=O)c2cccc(F)c2)O1)NC1CCC1 | x | -1 | x | x | x | x | x | x
COc1ccc(N2C(=O)/C(=C\c3ccco3)N=C2SCC(=O)NC(C)(C)C)cc1Cl | u | -9 | 2 | 27 | -2 | -1 | x | x
N#CC(=C1NC(=O)c2ccccc21)c1nc2ccccc2n1CCO | x | 22 | x | x | 5 | 20* | -13 | 18*
c1cncc(-c2csc(NCc3ccco3)n2)c1 | 0 | x | 61 | -11 | 12 | 4 | x | x
CC(=O)c1ccc(NC(=O)CSc2nc(=O)cc(N)n2-c2ccccc2)cc1 | 8 | 63* | 67 | 15 | 12 | 8.6* | 7 | 8.8*
CCC(=O)N1CCC1(C)C(=O)Nc1cc(-c2ccccc2)nn1C (stereo unspecified) | x | 65* | x | x | 1 | 10* | 1 | 7.4*
COc1ccc(C(=O)Nc2ccc3c(c2)OC[C@@H](C)N(C(C)=O)C[C@H](C)[C@@H](OC)CN(C)C3=O)cc1 | x | -5 | x | x | x | x | x | x
CO[C@H]1CN(C)C(=O)c2ccc(NC(=O)c3ccc(-c4ccccc4)cc3)cc2OC[C@@H](C)NC[C@H]1C | x | -3 | x | x | x | x | x | x
CCN1CCc2nc(NC(=O)c3ccc4c(c3)OCCO4)sc2C1 | 7 | 41* | x | 1 | 22 | 8.7* | 7 | 11*
O=C(Nc1ccccc1Br)C1CCN(C(=O)Cc2ccccc2)CC1 | -8 | x | -15 | -9 | 0 | 9.0* | -3 | 2
COc1cc(/C=N/NC(=O)c2cc(-c3c(C)nn(-c4ccccc4)c3C)n[nH]2)ccc1O | 2 | 22 | -23 | -1 | -3 | 12* | 16* | 12*
CNc1nc(C)nc(-c2ccccc2O)n1 | 20 | 9 | 16 | 6 | 5 | 8.7* | 8 | 5.1*
SMILES | HSF-1 act | esBAF inh | MITF TRPM1 HTS | HSF1 inh | Wnt act | SMARCA2 act | SMARCA2 act conf | VP16 Luc act
COc1cc(CNc2cccc(F)c2)cc(Br)c1O | 0 | -7 | 0 | 6 | -1 | 9.2* | 5 | 2
COc1cccc(C(=O)NC(=O)Nc2cc(C)on2)c1 | 27 | 56* | 105* | 15 | 11 | 8.4* | 4 | 8.7*
O=C(/C=C/c1ccccc1Cl)N1CCOCC1 | 1 | 38 | x | -4 | 2 | 0 | x | x
COc1ccc(OC)c(S(=O)(=O)Nc2ccccc2C)c1 | -11 | -9 | 2 | 4 | -4 | -1 | x | x
CC(=O)Nc1ccc(C(=O)OCCc2ccccc2)cc1 | 56* | x | 6 | 22 | 16 | 8.8* | 6 | 1
O=C(Nc1nnc(-c2ccccc2SCc2ccccc2F)s1)Nc1ccccc1F | 12 | -5 | 1 | -2 | x | 8.3* | 2 | 2
O=C(CCc1nnc(CCCCc2ccccc2)o1)NCCc1cccnc1 | 13 | x | 1 | 3 | -3 | 1 | x | x
O=C(O)/C=C/C(=O)NNC(=O)c1ccc(Cl)cc1Cl | -7 | x | 3 | 1 | -1 | 1 | x | x
O=C(C[C@H]1CC[C@H]2[C@@H](COC[C@H](O)CN2C(=O)c2ccccc2)O1)N1CCOCC1 | x | 2 | x | x | x | x | x | x
CN1C(=O)c2cc(NC(=O)c3cccs3)ccc2OC[C@@H]2O[C@H](CC(=O)NCC3CC3)CC[C@H]21 | x | -2 | x | x | x | x | x | x
C=CCc1ccc(OCCCCN2CCC(C)CC2)c(OC)c1 | -17 | x | 11 | -7 | -9 | 12* | -6 | 3
CC(=O)N(C)C[C@@H]1Oc2cc(C#CCC(C)C)ccc2S(=O)(=O)N([C@@H](C)CO)C[C@H]1C | x | 3 | x | x | x | x | x | x
CC(C)NC(=O)Nc1ccc2c(c1)C(=O)N([C@H](C)CO)C[C@@H](C)[C@H](CN(C)C)O2 | x | -1 | x | x | x | x | x | x
CCCC(CCC)=NNC(=O)c1ccccc1F | -4 | 5 | 6 | -5 | 3 | 8.2* | -1 | 1
Cn1ccsc1=NC(=O)c1ccccc1F | 8 | -2 | 18 | 3 | x | 2 | x | x
COc1cc(F)ccc1-c1csc(C(C)(O)c2ccc(F)c(F)c2)n1 (stereo unspecified) | x | -4 | x | x | -2 | 9.1* | -4 | 0
C[C@@H]1CCCCO[C@H](CN(C)Cc2ccncc2)[C@@H](C)CN([C@H](C)CO)C(=O)c2cc(NC(=O)Nc3ccc(C(F)(F)F)cc3)ccc2O1 | x | 1 | x | x | x | x | x | x
Nc1c(C(=O)Nc2ccc(F)cc2)sc(=S)n1-c1ccccc1F | 5 | 54* | 51 | -2 | 5 | 8.4* | 1 | 3
Cc1ccc(-n2ncc3c(NCc4cccnc4)ncnc32)c(C)c1 | -9 | x | -15 | -8 | -5 | -6 | x | x
[O-][N+]1=c2ccc(Nc3ccccc3)cc2=NC12CCCCC2 | 22 | u | -61 | 17 | 7 | -7 | x | x

Screens: PubChem, several laboratories
